Experimental findings from PubChem BioAssay are described below.

SMILES strings stand for the structures. The list shows a part of the results. A number with no mark means an inactive call. Calls of active or inactive are those of the source.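 Rule for the calls, unless noted: active = inhibition above the primary screen's cutoff, its mean inhibition plus 3 SD (cut at about 35% in these data); inactive = the rest.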

Chain of Glutathione S-transferase omega-1 (Homo sapiens) (P78417 whole entry, looked up): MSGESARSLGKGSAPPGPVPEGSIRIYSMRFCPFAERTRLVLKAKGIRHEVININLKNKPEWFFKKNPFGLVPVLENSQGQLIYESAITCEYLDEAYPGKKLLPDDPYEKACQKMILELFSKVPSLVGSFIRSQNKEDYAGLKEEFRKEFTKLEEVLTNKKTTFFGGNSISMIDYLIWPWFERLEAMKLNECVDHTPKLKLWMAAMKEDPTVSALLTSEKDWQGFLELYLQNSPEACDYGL
Chain of Insulin-degrading enzyme (Homo sapiens) (P14735 whole entry, looked up): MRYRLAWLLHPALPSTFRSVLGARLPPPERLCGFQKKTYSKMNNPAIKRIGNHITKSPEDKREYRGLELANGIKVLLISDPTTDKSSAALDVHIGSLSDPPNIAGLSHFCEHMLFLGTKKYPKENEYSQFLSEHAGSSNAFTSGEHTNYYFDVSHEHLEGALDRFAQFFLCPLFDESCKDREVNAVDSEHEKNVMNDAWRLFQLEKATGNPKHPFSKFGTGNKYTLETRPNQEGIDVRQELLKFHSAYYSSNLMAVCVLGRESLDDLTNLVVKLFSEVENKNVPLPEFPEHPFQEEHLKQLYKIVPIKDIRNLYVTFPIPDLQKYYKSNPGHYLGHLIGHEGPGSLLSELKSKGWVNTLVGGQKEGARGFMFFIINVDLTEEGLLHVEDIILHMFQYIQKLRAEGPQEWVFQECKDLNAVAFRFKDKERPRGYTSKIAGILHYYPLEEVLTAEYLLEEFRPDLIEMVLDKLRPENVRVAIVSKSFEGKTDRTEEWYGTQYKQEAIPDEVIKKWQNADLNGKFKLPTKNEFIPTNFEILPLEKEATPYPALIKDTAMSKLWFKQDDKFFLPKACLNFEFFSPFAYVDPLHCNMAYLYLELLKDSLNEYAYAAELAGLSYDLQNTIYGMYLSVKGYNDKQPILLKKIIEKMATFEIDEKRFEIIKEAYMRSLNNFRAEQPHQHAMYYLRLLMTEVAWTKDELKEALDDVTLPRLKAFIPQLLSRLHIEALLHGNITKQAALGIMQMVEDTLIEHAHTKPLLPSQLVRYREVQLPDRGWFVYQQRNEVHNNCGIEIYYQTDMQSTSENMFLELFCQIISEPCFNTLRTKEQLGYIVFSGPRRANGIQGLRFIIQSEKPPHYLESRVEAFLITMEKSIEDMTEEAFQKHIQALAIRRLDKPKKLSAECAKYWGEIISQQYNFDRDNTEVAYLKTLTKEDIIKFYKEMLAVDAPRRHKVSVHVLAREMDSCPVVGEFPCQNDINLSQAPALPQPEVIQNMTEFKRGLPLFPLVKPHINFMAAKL

The first test addresses Glutathione S-transferase omega-1 (Homo sapiens) (UniProt P78417). The test can be described thus: recombinant GSTO1 blockers, retest – biochemical, fluorescence polarization, triplicate, counter-screen for RBBP9 inhibitor project, confirmation (AID 2176).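 Note: loss of polarization as inhibitors block binding of rhodamine sulfonate ester activity probe; 0% = GSTO1 with DMSO and 100% = wells lacking GSTO1 enzyme.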 The settings on record: recombinant GSTO1, probe fluorescence polarization; at 5.96 µM; hits give high values. On the technique in general: In fluorescence polarisation assays a small probe gives low polarisation when free and higher when bound to something large.
Take `Cc1ccc(C(=O)N/N=C/c2sc(=O)n(Cc3cccc(C(=O)O)c3)c2Cl)cc1`: the inhibition is 48.3% (active).

Consider `COC(=O)c1ccc(CSc2nncn2N)cc1`, for which the inhibition was 1.78%.

`O=c1cc(CCl)nc2scc(-c3ccccc3)n12`: the inhibition was 96.3% (active).

Regarding `COCCN1C=C2C(=O)C(C)(OC(=O)C3CCCC3)C(=O)C=C2C=C1c1ccsc1` (stereo unspecified), the inhibition is 7.54%.

As to `O=[N+]([O-])c1ccc(C=Nc2ccc(Cl)cc2Cl)s1`, the inhibition is 11.6%.

Consider `O=C(CCl)NNc1cccc(Cl)n1`, for which the inhibition is 50% (active).

For the molecule `Oc1c(C=Nc2cccc3nsnc23)ccc2ccccc12`, the inhibition is 69.9% (active).

`COc1ccc(C(C(=O)NC2CCCCC2)N(C(=O)CCl)c2ccccc2Cl)cc1` (stereo unspecified): the inhibition was 45% (active).

With `C=CCNC(=O)c1ccccc1SCc1c(C)noc1C`, the inhibition was 3.92%.

Turning to `CCN(C(=O)COC(=O)c1cc(NS(=O)(=O)c2ccc(Cl)c([N+](=O)[O-])c2)ccc1O)C1CCCCC1`, the inhibition was 32.6%.

With `CCOc1c(Br)cc(/C=C2\C(=O)N(CCC#N)N=C2C)cc1OC`, the inhibition is 3.85%.

For the molecule `COc1ccc(S(=O)(=O)N2CCOCC2)cc1NC(=O)CSc1ncnc2ccccc12`, the inhibition is 15.2%.

As to `CC/C(=N/Nc1ccccc1)c1cnnc(SC)n1`, the inhibition was 9.56%.

On to `O=C(c1cccnc1)N(c1cc2sc(=O)oc2c2ccccc12)S(=O)(=O)c1ccccc1`, for which the inhibition is 6.84%.

`O=C1Nc2c(Br)cc(Br)cc2C1(O)N1CCOCC1` (stereo unspecified): the inhibition is 25.2%.

On to `Oc1ccc(CNc2ccccc2O)cc1`, for which the inhibition is 21.7%.

Take `O=c1c(/C=N/O)coc2ccc(Cl)cc12`: the inhibition was 4.5%.

`CC(=O)N(C1=C(Cl)C(=O)c2ccccc2C1=O)c1ccc(C(=O)O)cc1`: the inhibition was 77.8% (active).

Take `CC(C)CC[n+]1ccn(C2=C([O-])c3ccccc3C(=O)/C2=N\S(=O)(=O)c2ccccc2)c1`: the inhibition was 68.2% (active).

For `O=C(O)c1cccc(NC(=S)N/N=C/c2c[nH]c3ccccc23)c1`, the inhibition is 54.5% (active).

On to `C[n+]1ccccc1C1CCCC/C1=N\Nc1ccc([N+](=O)[O-])cc1[N+](=O)[O-]` (stereo unspecified), for which the inhibition was 6.21%.

As to `COC1=C(N2CCOCC2)C(=O)c2ccccc2C1=O`, the inhibition was 28.9%.

As for `O=C(Cn1c(-c2ccccn2)nc2ccccc21)NCCN1CCOCC1`, the inhibition was 6.3%.

Consider `O=C(Nc1cc(N2CCOCC2)ncn1)NC1(C(F)(F)F)Oc2ccc(Cl)cc2O1` (stereo unspecified), for which the inhibition was 8.59%.

For `COC(=O)CCCC1=CC2=CC(=O)C(C)(OC(=O)c3cccs3)C(=O)C2=CN1CC1CC1` (stereo unspecified), the inhibition was 30.3%.

Take `CC1=CC(C)(C)Nc2ccc(OC(=O)CN3C(=O)C4CCCCC4C3=O)cc21` (stereo unspecified): the inhibition was 1.06%.

For the molecule `Cc1ccc(SCC2=NNC(=O)C2)cc1`, the inhibition is 11.5%.

As to `CCOC(=O)c1c(NC(=O)c2ccc(S(=O)(=O)N(C)CC3CCCO3)cc2)sc2c1CC(C)(C)NC2(C)C` (stereo unspecified), the inhibition is 4.04%.

For `Cc1[nH][nH]c(=O)c1C(c1ccc(-c2ccc(Cl)cc2)o1)c1c(C)[nH][nH]c1=O`, the inhibition was 22.6%.

As to `O=C(CCl)Nc1cccc(CP(=O)(c2ccccc2)c2ccccc2)c1`, the inhibition was 90.4% (active).

As for `NNC(=O)c1oc2nc(-c3ccccc3)cc(-c3ccco3)c2c1N`, the inhibition was 3.35%.

Regarding `Cc1cccc(N2CCN(c3ccc(NC(=O)/C=C\C(=O)O)cc3)CC2)c1`, the inhibition is 7.27%.

Turning to `CC1C(=O)Nc2ccccc2N1C(=O)c1ccc(F)cc1F` (stereo unspecified), the inhibition was 5.92%.

As for `O=C(Cc1cc(=O)[nH][nH]1)N/N=C/c1ccccc1[N+](=O)[O-]`, the inhibition was 5.98%.

With `COc1ccc(-c2csc(Nc3ccc(O)cc3)n2)cc1`, the inhibition is 7.69%.

Turning to `O=C(OCC(=O)N1CCCC1=O)c1cc(S(=O)(=O)N2CCOCC2)ccc1Cl`, the inhibition was 1.2%.

On to `O=C(c1[nH]ncc1-c1ccc(Cl)cc1)C1CO1` (stereo unspecified), for which the inhibition is 79.6% (active).

For `CC(C)(C)n1cnnc1Sc1ccc([N+](=O)[O-])cn1`, the inhibition was 28.1%.

With `c1coc(-c2nc3nc4ccccc4n3nc2-c2ccco2)c1`, the inhibition is 16.5%.

A further test addresses Insulin-degrading enzyme (Homo sapiens) (UniProt P14735). The experiment in a line: cellular IDE Abeta-cleavage inhibition – fluorescence polarization, HEK cells, FAbetaB substrate, confirmation (AID 435028;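 active = mean inhibition across triplicate wells above the cutoff set by the earlier primary insulin-degrading enzyme screen, cut at about 16% in these data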;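 note: 0% = DMSO wells and 100% = 60 µM reference IDE inhibitor Ii1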). As to conditions: at 5.59 µM, hits give high values.
For the molecule `O=C(c1cccnc1)N(c1cc2sc(=O)oc2c2ccccc12)S(=O)(=O)c1ccccc1`, the inhibition is 3.36%.

Take `CC(=O)N(C1=C(Cl)C(=O)c2ccccc2C1=O)c1ccc(C(=O)O)cc1`: the inhibition was 164% (active).

Turning to `CC1=CC(C)(C)Nc2ccc(OC(=O)CN3C(=O)C4CCCCC4C3=O)cc21` (stereo unspecified), the inhibition is 29.8% (active).

System in a further test: not listed separately
The test can be described thus: HEK cell viability loss – luminescence, cytotoxicity control for IDE inhibitor project (AID 449730; in the data active = inhibition above about 22%;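 note: 0% = vehicle wells and 100% = reference cytotoxic drug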). The settings on record: HEK293 cytotoxicity, ATP luminescence; at 5.59 µM; hits give high values.
Consider `O=C(c1cccnc1)N(c1cc2sc(=O)oc2c2ccccc12)S(=O)(=O)c1ccccc1`, for which the inhibition is 10.9%.

In the case of `CC(=O)N(C1=C(Cl)C(=O)c2ccccc2C1=O)c1ccc(C(=O)O)cc1`, the inhibition is 14.1%.

Regarding `CC1=CC(C)(C)Nc2ccc(OC(=O)CN3C(=O)C4CCCCC4C3=O)cc21` (stereo unspecified), the inhibition is 75% (active).

In another test the target is Protein-arginine deiminase type-4 (Homo sapiens) (UniProt Q9UM07). The experiment in a line: protein arginine deiminase 4 blockade, retest – biochemical, fluorescence polarization, confirmation (AID 488796;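 active = mean inhibition across replicates above the hit cutoff set by the earlier primary screen, cut at about 15% in these data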;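 note: inhibitors block active-site labeling by the probe so polarization falls; 0% = PAD4 with probe and DMSO and 100% = probe without PAD4 enzyme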). As to conditions: recombinant PAD4, RCA probe fluorescence polarization; at 6.36 µM; hits give high values.
Chain of Protein-arginine deiminase type-4 (Homo sapiens) (Q9UM07 whole entry, looked up): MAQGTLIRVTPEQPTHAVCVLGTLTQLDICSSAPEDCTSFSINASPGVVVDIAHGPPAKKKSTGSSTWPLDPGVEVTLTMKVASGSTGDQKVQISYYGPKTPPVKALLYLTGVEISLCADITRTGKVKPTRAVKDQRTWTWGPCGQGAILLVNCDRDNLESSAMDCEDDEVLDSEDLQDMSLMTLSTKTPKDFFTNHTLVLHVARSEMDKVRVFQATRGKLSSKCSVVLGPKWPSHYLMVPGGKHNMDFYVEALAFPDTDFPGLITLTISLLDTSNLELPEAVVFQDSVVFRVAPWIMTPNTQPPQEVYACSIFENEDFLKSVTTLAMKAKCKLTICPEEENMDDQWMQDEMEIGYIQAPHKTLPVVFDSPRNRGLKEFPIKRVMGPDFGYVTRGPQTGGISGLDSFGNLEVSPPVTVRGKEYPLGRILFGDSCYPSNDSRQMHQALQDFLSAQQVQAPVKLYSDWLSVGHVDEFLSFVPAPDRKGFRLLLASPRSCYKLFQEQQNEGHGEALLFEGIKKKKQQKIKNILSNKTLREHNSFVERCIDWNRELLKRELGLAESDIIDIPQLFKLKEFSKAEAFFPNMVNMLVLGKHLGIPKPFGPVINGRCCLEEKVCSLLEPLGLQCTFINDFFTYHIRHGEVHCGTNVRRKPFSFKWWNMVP
For `COCCN1C=C2C(=O)C(C)(OC(=O)C3CCCC3)C(=O)C=C2C=C1c1ccsc1` (stereo unspecified), the inhibition was -1.24%.

In the case of `Oc1c(C=Nc2cccc3nsnc23)ccc2ccccc12`, the inhibition is -54.5%.

Take `CCOc1c(Br)cc(/C=C2\C(=O)N(CCC#N)N=C2C)cc1OC`: the inhibition was -1.18%.

Turning to `COc1ccc(S(=O)(=O)N2CCOCC2)cc1NC(=O)CSc1ncnc2ccccc12`, the inhibition was 0.87%.

As to `COC(=O)CCCC1=CC2=CC(=O)C(C)(OC(=O)c3cccs3)C(=O)C2=CN1CC1CC1` (stereo unspecified), the inhibition is 1.6%.

As for `Cc1[nH][nH]c(=O)c1C(c1ccc(-c2ccc(Cl)cc2)o1)c1c(C)[nH][nH]c1=O`, the inhibition was 2.58%.

For orientation: inhibition means the drop in the measured response relative to a control, in per cent.
